The supplement of paper PMC10849652
Targets with a hit are over-represented here; the source holds about 7,900 in all. About 0.6% of all pairs of compound and target were hits.

Tests used:
Assay in all cases: log2 fold change, soluble protein after heating vs DMSO (PISA); higher = thermal stabilisation; K562 cells, 10 uM, 30 min; active = over 0.2 and 3.5 SD of the protein, either way, in both replicates (recomputed)
[1] = compound: CN1CCN(CCOc2cc(OC3CCOCC3)c3c(Nc4c(Cl)ccc5c4OCO5)ncnc3c2)CC1 [saracatinib]
Summary of the method: (§1)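 K562 cells at 2×10^6 cells/mL were treated with 10 μM compound for 30 min. Aliquots were heated for 3 min across 48°C-58°C, pooled, and extracted in PBS with 0.5% NP-40 at 4°C; soluble protein was the supernatant after 21,000xg for 90 min. Soluble protein was quantified by TMTpro 16plex LC-MS/MS with channel sums equalised, and reported as log2 fold change in thermal stability against DMSO controls, with values from duplicates.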

[2] = compound: CN1CCN(c2nc(C3=C(c4c[nH]c5ccccc45)C(=O)NC3=O)c3ccccc3n2)CC1 [sotrastaurin]
Summary of the method: as §1

[3] = compound: CN1CC[C@H](c2c(O)cc(O)c3c(=O)cc(-c4ccccc4Cl)oc23)[C@H](O)C1 [alvocidib]
Summary of the method: as §1

[4] = compound: CN1CCc2c(c3ccccc3n2Cc2ccc(C(=O)NO)cc2)C1 [Tubastatin A]
Summary of the method: as §1

[5] = compound: CNC(=O)C1=CC=CC=C1NC2=NC(=NC=C2Cl)NC3=C(C=C(C=C3)N4CCOCC4)OC
Summary of the method: as §1

[6] = compound: CNC(=O)c1ccc(Nc2ncc(C(F)(F)F)c(NCc3nccnc3N(C)S(C)(=O)=O)n2)cc1 [defactinib]
Summary of the method: as §1

[7] = compound: CNCc1ccc(-c2[nH]c3cc(F)cc4c3c2CCNC4=O)cc1 [rucaparib]
Summary of the method: as §1

[8] = compound: CNc1nc(-c2ccc3c(N)n[nH]c3c2)cc(N2C[C@@H](C(=O)NC3CCCCC3)CC[C@H]2C)n1
Summary of the method: as §1

[9] = compound: COC(=O)N[C@@H](C)CNc1nccc(-c2cn(C(C)C)nc2-c2cc(Cl)cc(NS(C)(=O)=O)c2F)n1 [encorafenib]
Summary of the method: as §1

[10] = compound: COC(=O)[C@H](CCSC)NC(=O)C1=C(C=C(C=C1)NC[C@H](CS)N)C2=CC=CC=C2
Summary of the method: as §1

[11] = compound: COC1=CC=C(C=C1)CN2C=CC3=C2C=C(C=C3)C(=O)NO
Summary of the method: as §1

[12] = compound: CON(C)C(=O)N1N=C(c2cc(F)ccc2F)S[C@@]1(CCCN)c1ccccc1 [filanesib]
Summary of the method: as §1

[13] = compound: CO[C@H]1C[C@@H]2CC[C@@H](C)[C@@](O)(O2)C(=O)C(=O)N2CCCC[C@H]2C(=O)O[C@H]([C@H](C)C[C@@H]2CC[C@H](n3cnnn3)[C@H](OC)C2)CC(=O)[C@H](C)/C=C(\C)[C@@H](O)[C@@H](OC)C(=O)[C@H](C)C[C@H](C)/C=C/C=C/C=C/1C [zotarolimus]
Summary of the method: as §1

[14] = compound: COc1cc(C(=O)O)ccc1NC(=O)[C@@H]1N[C@@H](CC(C)(C)C)[C@](C#N)(c2ccc(Cl)cc2F)[C@H]1c1cccc(Cl)c1F [idasanutlin]
Summary of the method: as §1

[15] = compound: COc1cc(Nc2ncc3c(n2)-c2ccc(Cl)cc2C(c2c(F)cccc2OC)=NC3)ccc1C(=O)O [alisertib]
Summary of the method: as §1

[16] = compound: COc1cc2nc(-c3cc(F)ccc3O)nc(N[C@@H]3CNC[C@H]3C(C)(C)O)c2cc1OC
Summary of the method: as §1

[17] = compound: COc1cc2ncnc(Nc3ccc(F)c(Cl)c3)c2cc1OCCCN1CCOCC1 [gefitinib]
Summary of the method: as §1

[18] = compound: COc1cccc2cc(-c3nc([C@H]4CC[C@H](C(=O)O)CC4)n4ncnc(N)c34)[nH]c12
Summary of the method: as §1

[19] = compound: CS(=O)(=O)CCNCc1ccc(-c2ccc3ncnc(Nc4ccc(OCc5cccc(F)c5)c(Cl)c4)c3c2)o1 [lapatinib]
Summary of the method: as §1

[20] = compound: CS(=O)(=O)N1CCN(Cc2cc3nc(-c4cccc5[nH]ncc45)nc(N4CCOCC4)c3s2)CC1 [pictilisib]
Summary of the method: as §1

Measured: log2 fold change

ALDH1B1 (UniProt P30837)
inactive: [1] -0.015 | [2] 0.001 | [3] -0.093 | [4] 0.014 | [5] 0.002 | [6] -0.055 | [7] -0.015 | [8] 0.062 | [9] 0.013 | [10] -0.042 | [11] 0.051 | [12] -0.1 | [13] 0.029 | [14] -0.122 | [15] -0.045 | [16] -0.009 | [17] 0.091 | [18] 0.075 | [19] -0.003 | [20] 0.062

AHCYL1 (UniProt O43865)
inactive: [1] 0.101 | [2] 0.014 | [3] 0.1 | [4] -0.042 | [5] 0.182 | [6] 0.104 | [7] 0.044 | [8] 0.061 | [9] -0.043 | [10] -0.005 | [11] 0.015 | [12] -0.05 | [13] -0.017 | [14] -0.056 | [15] -0.087 | [16] 0.046 | [17] 0.029 | [18] 0.093 | [19] 0.014 | [20] 0.126

ATAD3B (UniProt Q5T9A4)
inactive: [1] -0.047 | [2] -0.101 | [3] 0.091 | [4] -0.009 | [5] -0.084 | [6] 0.096 | [7] 0.25 | [8] 0 | [9] 0.125 | [10] 0.033 | [11] -0.035 | [12] 0.089 | [13] -0.064 | [14] 0.081 | [15] 0.193 | [16] -0.138 | [17] -0.134 | [18] -0.136 | [19] -0.047 | [20] -0.161

BRIX1 (UniProt Q8TDN6)
Sequence of UniProt Q8TDN6 (Q8TDN6 whole entry, looked up): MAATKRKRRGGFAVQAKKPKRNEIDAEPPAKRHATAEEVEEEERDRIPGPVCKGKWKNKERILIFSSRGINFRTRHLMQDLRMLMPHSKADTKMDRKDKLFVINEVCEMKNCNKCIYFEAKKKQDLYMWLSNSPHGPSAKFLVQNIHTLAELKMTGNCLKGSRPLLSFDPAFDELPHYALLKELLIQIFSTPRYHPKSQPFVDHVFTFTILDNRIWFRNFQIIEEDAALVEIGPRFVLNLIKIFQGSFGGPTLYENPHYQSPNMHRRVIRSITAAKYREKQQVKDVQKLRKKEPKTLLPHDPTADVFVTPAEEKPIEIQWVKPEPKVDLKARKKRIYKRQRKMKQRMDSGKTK
inactive: [1] -0.106 | [2] -0.051 | [3] 0.174 | [4] 0.2 | [5] -0.154 | [6] 0.394 | [7] 0.253 | [8] 0.129 | [9] 0.123 | [10] 0.017 | [11] -0.006 | [12] 0.574 | [13] 0.132 | [14] 0.397 | [15] -0.23 | [16] -0.224 | [17] -0.039 | [18] -0.193 | [19] 0.218 | [20] -0.004

ATP5ME (UniProt P56385)
Sequence of UniProt P56385 (P56385 whole entry, looked up): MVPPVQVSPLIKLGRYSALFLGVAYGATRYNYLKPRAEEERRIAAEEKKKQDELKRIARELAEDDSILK
inactive: [1] 0.026 | [2] 0.009 | [3] 0.04 | [4] -0.009 | [5] -0.006 | [6] 0.029 | [7] -0.022 | [8] -0.069 | [9] -0.07 | [10] 0.023 | [11] -0.023 | [12] -0.053 | [13] 0.002 | [14] -0.024 | [15] -0.027 | [16] -0.04 | [17] 0.021 | [18] 0.063 | [19] -0.001 | [20] 0.019

AKT2 (UniProt P31751)
Sequence of UniProt P31751 (P31751 whole entry, looked up): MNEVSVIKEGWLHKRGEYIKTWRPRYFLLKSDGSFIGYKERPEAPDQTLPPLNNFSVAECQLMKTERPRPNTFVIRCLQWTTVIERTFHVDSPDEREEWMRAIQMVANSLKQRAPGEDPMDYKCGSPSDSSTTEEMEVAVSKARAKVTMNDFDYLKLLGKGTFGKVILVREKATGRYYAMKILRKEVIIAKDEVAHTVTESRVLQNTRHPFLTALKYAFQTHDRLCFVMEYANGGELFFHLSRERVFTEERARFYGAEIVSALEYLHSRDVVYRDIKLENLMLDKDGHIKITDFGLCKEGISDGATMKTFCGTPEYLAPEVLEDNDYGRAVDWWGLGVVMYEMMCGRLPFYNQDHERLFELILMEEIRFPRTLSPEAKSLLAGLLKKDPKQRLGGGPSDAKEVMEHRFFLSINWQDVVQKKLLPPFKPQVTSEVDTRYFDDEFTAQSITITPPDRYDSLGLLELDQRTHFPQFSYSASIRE
inactive: [1] -0.012 | [2] -0.068 | [3] -0.005 | [4] 0.01 | [5] 0.042 | [6] -0.009 | [7] -0.058 | [8] -0.102 | [9] 0.015 | [10] 0.013 | [11] 0.008 | [12] -0.056 | [13] -0.01 | [14] -0.121 | [15] -0.041 | [16] 0.008 | [17] -0.012 | [18] -0.231 | [19] 0.04 | [20] 0.044

ATP13A2 (UniProt Q9NQ11)
Sequence of UniProt Q9NQ11 (Q9NQ11 whole entry, looked up): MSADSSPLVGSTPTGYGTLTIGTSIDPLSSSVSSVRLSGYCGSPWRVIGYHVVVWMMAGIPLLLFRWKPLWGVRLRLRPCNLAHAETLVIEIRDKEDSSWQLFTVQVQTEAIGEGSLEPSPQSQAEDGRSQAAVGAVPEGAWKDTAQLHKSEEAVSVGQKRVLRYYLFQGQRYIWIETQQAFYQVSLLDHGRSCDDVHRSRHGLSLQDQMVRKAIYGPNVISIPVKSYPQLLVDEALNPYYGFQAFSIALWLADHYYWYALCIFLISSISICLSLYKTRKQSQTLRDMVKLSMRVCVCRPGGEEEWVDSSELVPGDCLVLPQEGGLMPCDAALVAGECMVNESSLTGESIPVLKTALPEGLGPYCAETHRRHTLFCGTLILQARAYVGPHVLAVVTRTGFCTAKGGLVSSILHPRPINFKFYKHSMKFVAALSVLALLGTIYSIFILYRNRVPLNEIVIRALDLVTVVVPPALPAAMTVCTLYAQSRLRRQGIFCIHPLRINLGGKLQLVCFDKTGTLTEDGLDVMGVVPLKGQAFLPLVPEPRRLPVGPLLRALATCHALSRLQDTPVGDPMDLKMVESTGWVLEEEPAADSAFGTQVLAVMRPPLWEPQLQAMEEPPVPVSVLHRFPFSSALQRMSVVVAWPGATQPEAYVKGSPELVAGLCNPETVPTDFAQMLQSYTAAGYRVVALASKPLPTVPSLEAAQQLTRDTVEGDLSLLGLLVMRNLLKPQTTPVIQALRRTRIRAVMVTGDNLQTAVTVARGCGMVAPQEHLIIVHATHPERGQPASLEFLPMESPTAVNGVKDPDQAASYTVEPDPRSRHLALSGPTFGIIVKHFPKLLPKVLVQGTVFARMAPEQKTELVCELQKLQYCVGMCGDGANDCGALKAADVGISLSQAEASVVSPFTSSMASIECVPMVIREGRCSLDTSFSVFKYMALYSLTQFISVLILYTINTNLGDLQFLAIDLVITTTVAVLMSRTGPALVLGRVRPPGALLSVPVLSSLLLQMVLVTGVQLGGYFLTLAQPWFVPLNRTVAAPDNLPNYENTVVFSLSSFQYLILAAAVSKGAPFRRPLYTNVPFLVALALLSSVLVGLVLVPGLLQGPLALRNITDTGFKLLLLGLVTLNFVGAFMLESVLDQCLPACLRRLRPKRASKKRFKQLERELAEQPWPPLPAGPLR
inactive: [1] 0.061 | [2] 0.036 | [3] 0.023 | [4] 0.026 | [5] 0.015 | [6] -0.116 | [7] 0 | [8] 0.039 | [9] -0.027 | [10] 0.026 | [11] 0.053 | [12] -0.134 | [13] 0.023 | [14] 0.027 | [15] -0.143 | [16] 0.019 | [17] -0.005 | [18] 0.053 | [19] -0.005 | [20] 0.066

ARAF (UniProt P10398)
Sequence of UniProt P10398 (P10398 whole entry, looked up): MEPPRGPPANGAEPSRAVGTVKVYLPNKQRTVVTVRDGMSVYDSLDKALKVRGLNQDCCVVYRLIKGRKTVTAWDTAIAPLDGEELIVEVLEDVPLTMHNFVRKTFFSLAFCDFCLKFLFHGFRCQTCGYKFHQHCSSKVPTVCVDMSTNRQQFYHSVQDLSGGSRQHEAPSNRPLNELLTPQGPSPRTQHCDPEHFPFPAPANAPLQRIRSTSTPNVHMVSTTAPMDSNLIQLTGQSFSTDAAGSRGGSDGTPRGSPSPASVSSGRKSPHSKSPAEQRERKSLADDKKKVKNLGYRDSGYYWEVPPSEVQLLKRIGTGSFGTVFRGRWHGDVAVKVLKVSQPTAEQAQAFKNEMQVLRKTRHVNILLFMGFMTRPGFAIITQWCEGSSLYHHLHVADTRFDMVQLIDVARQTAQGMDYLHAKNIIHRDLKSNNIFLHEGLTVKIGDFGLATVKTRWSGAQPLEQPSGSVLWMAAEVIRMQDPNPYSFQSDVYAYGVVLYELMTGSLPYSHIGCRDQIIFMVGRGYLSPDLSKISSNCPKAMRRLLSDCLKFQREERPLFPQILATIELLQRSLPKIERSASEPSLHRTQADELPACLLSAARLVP
active: [16] -0.274
inactive: [1] 0.037 | [2] -0.022 | [3] 0.013 | [4] -0.004 | [5] -0.084 | [6] -0.023 | [7] 0.01 | [8] 0.023 | [9] 0.177 | [10] -0.067 | [11] 0 | [12] -0.022 | [13] 0.06 | [14] 0.006 | [15] 0.076 | [17] 0.076 | [18] 0.06 | [19] 0.076 | [20] -0.175

AAR2 (UniProt Q9Y312)
Sequence of UniProt Q9Y312 (Q9Y312 whole entry, looked up): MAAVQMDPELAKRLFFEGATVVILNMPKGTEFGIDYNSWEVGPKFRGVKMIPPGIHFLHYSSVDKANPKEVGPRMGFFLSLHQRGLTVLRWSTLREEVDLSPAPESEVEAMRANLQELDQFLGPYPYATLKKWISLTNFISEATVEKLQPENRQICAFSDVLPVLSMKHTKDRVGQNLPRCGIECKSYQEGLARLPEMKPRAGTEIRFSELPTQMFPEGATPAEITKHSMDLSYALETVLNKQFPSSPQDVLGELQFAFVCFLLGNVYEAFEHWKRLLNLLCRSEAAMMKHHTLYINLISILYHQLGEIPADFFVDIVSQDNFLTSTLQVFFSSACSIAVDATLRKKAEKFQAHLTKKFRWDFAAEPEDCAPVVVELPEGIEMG
inactive: [1] 0.06 | [2] -0.017 | [3] -0.026 | [4] -0.027 | [5] -0.049 | [6] 0.063 | [7] 0.17 | [8] -0.069 | [9] -0.029 | [10] -0.015 | [11] 0.022 | [12] 0.111 | [13] 0.042 | [14] 0.002 | [15] -0.129 | [16] 0.104 | [17] 0.075 | [18] 0.058 | [19] -0.005 | [20] -0.082

ATR (UniProt Q13535)
inactive: [1] -0.044 | [2] -0.013 | [3] -0.107 | [4] 0.02 | [5] 0.014 | [6] -0.035 | [7] 0.008 | [8] 0.039 | [9] 0.008 | [10] -0.024 | [12] 0.019 | [13] 0.057 | [14] -0.067 | [15] -0.05 | [16] 0.031 | [17] 0.019 | [18] 0 | [19] 0.039 | [20] 0.112
active: [11] -0.267

ANAPC2 (UniProt Q9UJX6)
Sequence of UniProt Q9UJX6 (Q9UJX6 whole entry, looked up): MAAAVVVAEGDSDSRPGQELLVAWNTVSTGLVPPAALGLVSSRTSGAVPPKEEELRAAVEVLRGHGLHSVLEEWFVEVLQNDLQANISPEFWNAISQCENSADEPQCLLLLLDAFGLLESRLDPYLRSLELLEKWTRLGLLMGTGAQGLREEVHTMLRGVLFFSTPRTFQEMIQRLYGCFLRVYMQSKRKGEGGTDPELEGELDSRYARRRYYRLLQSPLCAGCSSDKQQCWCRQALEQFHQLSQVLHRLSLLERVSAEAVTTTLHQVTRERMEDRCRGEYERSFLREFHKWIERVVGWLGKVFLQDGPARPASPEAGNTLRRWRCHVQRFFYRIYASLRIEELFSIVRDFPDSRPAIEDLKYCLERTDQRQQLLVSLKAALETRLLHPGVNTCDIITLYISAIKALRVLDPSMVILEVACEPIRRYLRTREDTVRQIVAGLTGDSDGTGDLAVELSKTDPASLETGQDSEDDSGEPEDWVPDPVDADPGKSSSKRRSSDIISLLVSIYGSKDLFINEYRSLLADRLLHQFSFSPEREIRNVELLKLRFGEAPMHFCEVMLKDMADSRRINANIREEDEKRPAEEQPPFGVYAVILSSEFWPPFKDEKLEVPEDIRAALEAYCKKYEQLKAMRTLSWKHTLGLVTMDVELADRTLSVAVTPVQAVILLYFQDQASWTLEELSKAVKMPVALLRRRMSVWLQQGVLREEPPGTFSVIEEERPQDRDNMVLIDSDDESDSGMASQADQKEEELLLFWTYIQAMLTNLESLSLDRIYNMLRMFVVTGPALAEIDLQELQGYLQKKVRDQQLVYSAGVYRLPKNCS
inactive: [1] -0.003 | [2] -0.084 | [3] -0.02 | [4] 0.009 | [5] -0.011 | [6] -0.049 | [7] 0.027 | [8] -0.063 | [9] 0.124 | [10] 0.006 | [11] 0.026 | [12] -0.042 | [13] 0.012 | [14] -0.047 | [15] -0.074 | [16] -0.038 | [17] -0.034 | [18] -0.004 | [19] 0.059 | [20] 0.015

ALG3 (UniProt Q92685)
Sequence of UniProt Q92685 (Q92685 whole entry, looked up): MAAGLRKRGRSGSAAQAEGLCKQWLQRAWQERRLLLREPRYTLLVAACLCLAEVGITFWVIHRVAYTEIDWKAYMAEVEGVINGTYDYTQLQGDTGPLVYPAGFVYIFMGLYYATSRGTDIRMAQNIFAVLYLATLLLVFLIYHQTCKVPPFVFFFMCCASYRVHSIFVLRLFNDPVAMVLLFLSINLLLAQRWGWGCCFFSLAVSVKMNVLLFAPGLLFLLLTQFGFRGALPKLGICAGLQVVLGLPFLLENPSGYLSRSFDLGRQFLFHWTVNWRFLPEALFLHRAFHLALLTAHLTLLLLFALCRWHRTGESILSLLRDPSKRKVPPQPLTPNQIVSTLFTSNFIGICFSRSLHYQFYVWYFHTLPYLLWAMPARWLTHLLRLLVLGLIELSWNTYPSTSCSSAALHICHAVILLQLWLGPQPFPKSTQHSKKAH
inactive: [1] 0.145 | [2] -0.047 | [3] 0.055 | [4] -0.056 | [5] 0.116 | [6] 0.009 | [7] 0.1 | [8] 0.056 | [9] 0.076 | [10] 0.013 | [11] 0.109 | [12] -0.095 | [13] 0.06 | [14] -0.212 | [15] -0.001 | [16] 0.035 | [17] -0.046 | [18] 0 | [19] 0.104 | [20] 0.006

BRK1 isoform 2 (UniProt Q8WUW1)
Sequence of UniProt Q8WUW1 (Q8WUW1 whole entry, looked up): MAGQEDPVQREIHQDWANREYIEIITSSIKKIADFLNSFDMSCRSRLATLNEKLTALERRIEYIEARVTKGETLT
inactive: [1] 0.036 | [2] 0.007 | [3] -0.027 | [4] 0.037 | [5] -0.011 | [6] -0.074 | [7] -0.05 | [8] -0.03 | [9] -0.063 | [10] -0.018 | [11] 0.113 | [12] 0.127 | [13] -0.049 | [14] 0.031 | [15] -0.076 | [16] -0.07 | [17] 0.05 | [18] -0.041 | [19] -0.032 | [20] 0.018

BRD8 (UniProt Q9H0E9)
inactive: [1] 0.004 | [2] -0.001 | [3] 0.004 | [4] -0.097 | [5] -0.017 | [6] -0.047 | [7] -0.012 | [8] -0.08 | [9] -0.027 | [10] -0.009 | [11] -0.013 | [12] 0.064 | [13] -0.029 | [14] 0.08 | [15] -0.061 | [16] -0.032 | [17] 0.005 | [18] 0.017 | [19] -0.009 | [20] 0.103

AIP (UniProt O00170)
Sequence of UniProt O00170 (O00170 whole entry, looked up): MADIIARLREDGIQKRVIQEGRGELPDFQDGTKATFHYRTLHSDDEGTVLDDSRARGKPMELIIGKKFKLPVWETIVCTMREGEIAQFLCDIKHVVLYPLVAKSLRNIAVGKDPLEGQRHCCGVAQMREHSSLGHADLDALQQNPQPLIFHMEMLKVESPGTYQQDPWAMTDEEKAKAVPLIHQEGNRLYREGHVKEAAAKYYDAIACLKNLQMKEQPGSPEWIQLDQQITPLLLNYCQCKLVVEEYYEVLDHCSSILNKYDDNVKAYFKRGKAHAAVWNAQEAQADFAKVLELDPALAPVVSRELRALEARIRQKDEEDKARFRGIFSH
inactive: [1] 0.009 | [2] -0.038 | [3] -0.079 | [4] 0.034 | [5] 0.028 | [6] -0.068 | [7] -0.015 | [8] -0.046 | [9] 0.065 | [10] -0.025 | [11] 0.06 | [12] -0.041 | [13] 0.021 | [14] -0.019 | [15] -0.046 | [16] 0.054 | [17] -0.002 | [18] -0.019 | [19] -0.019 | [20] 0.015

ATOX1 (UniProt O00244)
Sequence of UniProt O00244 (O00244 whole entry, looked up): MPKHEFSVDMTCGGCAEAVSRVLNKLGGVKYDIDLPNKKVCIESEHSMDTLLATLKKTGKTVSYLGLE
active: [11] 0.471
inactive: [1] -0.042 | [2] -0.054 | [3] -0.106 | [4] 0.062 | [5] 0.001 | [6] -0.117 | [7] -0.09 | [8] -0.046 | [9] 0.047 | [10] -0.105 | [12] -0.122 | [13] 0.113 | [14] -0.096 | [15] -0.062 | [16] -0.388 | [17] -0.036 | [18] -0.07 | [19] 0.314 | [20] -0.015
